From PubChem BioAssay
This is a sample that favours compounds with a hit; in the whole collection about 11% have one here.
Sfp PPTase inh: qHTS Assay for Inhibitors of Bacillus subtilis Sfp phosphopantetheinyl transferase (PPTase); Biochemical Sfp PPTase activity, qHTS; Potency, µM, most hits filed as inhibitors; hit rate 3.5% among 310,000; AID 1490, 2009;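 further: the enzyme is Sfp with the accession as filed and its product quenches rhodamine fluorescence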
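Sfp 15 nM + cpd, 15 min RT; start w/ rhodamine-CoA 5 uM, BHQ-2-YbbR 12.5 uM (final); 50 mM Hepes pH 7.6, 10 mM MgCl2, 0.01% NP-40, 0.01% BSA; read 525/598 nm at 0 and 30 min.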
Tau fluor counter: Counterscreen qHTS for Inhibitors of Tau Fibril Formation, Fluorescence Polarization. Potency, µM (series often up to 57.7 µM). hit rate 0.93% among 280,000. tau K18 P301L Alexa594 fluorescence, heparin fibrillization; further: nearly all actives have a fitted effect of over 55% in size
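Human K18 P301L tau (15 uM unlabeled plus 0.24 uM Alexa 594-labeled, final) in 100 mM sodium acetate pH 7 was mixed with compound and 20 uM heparin and incubated 6 hr at 37 C.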
Tau fibril FP: qHTS for Inhibitors of Tau Fibril Formation, Fluorescence Polarization; K18 P301L tau heparin fibrillization, Alexa594 FP, 6 h; Potency, µM (titrated, usually from 57.7 µM), actives largely listed as inhibitors; Microtubule-associated protein tau (Homo sapiens), P10636; hit rate 0.39% among 280,000; AID 1468, 2008; further: nearly all actives have a fitted effect of over 55% in size
Target sequence (P10636 561-689 P618L limits assumed): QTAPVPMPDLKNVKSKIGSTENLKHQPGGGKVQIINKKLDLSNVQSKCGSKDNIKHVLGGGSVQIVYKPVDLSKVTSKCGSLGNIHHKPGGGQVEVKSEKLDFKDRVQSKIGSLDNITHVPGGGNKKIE
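Heparin (20 uM) drove fibril formation of recombinant tau K18 P301L, 15 uM unlabeled with 0.24 uM Alexa 594 label, for 6 hr at 37 C in 100 mM sodium acetate pH 7. Fluorescence polarization (555/632 nm) read 1 hr after 30 uM ThT.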
FBPA coupling cs: qHTS Assay for Inhibitors of Fructose-1,6-bisphosphate Aldolase from Giardia Lamblia: Coupling assay counterscreen. coupling enzyme system counterscreen, AmpLite Red fluorescence. AID 2472, 2010. activity change, negative = inhibition, % at 58.2 µM, hits read low. hit rate 0.67% among 290,000; in the data active means activity change below about -30%
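Final compound at 57.5 uM, incubated 10 min at RT with coupling enzyme reagent (glyceraldehyde-3-phosphate), then 20 min with substrate and AmpLite Red detection. Fluorescence read at 525/598 nm; tests interference with the coupling assay, not aldolase inhibition.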
G9a block: qHTS Assay for Inhibitors of Histone Lysine Methyltransferase G9a | Histone-lysine N-methyltransferase EHMT2 (Homo sapiens), Q96KQ7 | G9a H3K9 monomethylation, AlphaScreen, 2 h | Potency, µM (titrated, usually from 102 µM), most hits filed as inhibitors | hit rate 8.8% among 350,000 | AID 504332, 2011; further: nearly all actives have a fitted effect of over 75% in size
Target sequence (Q96KQ7 913-1193 limits assumed): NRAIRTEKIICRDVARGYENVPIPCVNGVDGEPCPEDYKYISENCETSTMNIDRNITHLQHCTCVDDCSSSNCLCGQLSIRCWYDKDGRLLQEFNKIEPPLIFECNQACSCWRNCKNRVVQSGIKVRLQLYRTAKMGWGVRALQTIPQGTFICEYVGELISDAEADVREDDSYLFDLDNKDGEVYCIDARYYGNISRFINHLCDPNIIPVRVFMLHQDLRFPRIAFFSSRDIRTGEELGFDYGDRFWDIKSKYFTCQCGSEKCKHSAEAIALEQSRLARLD
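Readings reflect AlphaScreen signal from monomethyl-H3K9 antibody detection. HMT at 20 nM; substrate b-H3K9 500 nM; cofactor SAM 20 uM; 2 h RT reaction; compounds tested as titrations in qHTS with 15 min preincubation.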
Tau fibril ThT: qHTS for Inhibitors of Tau Fibril Formation, Thioflavin T Binding; AID 1460, 2008; Potency, µM (highest dose often 57.4 µM), usual class: inhibitors; recombinant tau K18 P301L, heparin-induced fibrillization, ThT fluorescence; hit rate 2.1% among 270,000; further: nearly all actives have a fitted effect of over 55% in size
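ThT emission at 510 nm, taken 1 hr after adding 30 uM dye, quantifies aggregates formed when 20 uM heparin acts on human tau K18 P301L for 6 hr at 37 C.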
A number is an active result; 0 = inactive; ? = inconclusive; - = not tested or not shown; ! = a repeat was not active; [ ] = another dose, or the depositor's remark. Unless noted, the call rests on the fitted dose curve; in most records, active means well fitted curve in the direction sought with a large enough effect; inconclusive means small, poorly fitted or top-dose-only effect, or another doubt; inactive means no such curve, though single readings can be large; an effect the other way counts as inactive or inconclusive.

SMILES | Sfp PPTase inh | Tau fluor counter | Tau fibril FP | FBPA coupling cs | G9a block | Tau fibril ThT
Cc1ccc(/C=C2/SC(=S)N(C3CCCCC3)C2=O)o1 | 0 | - | - | 0 | 39.8µM | -
CC1Oc2ccccc2OC1(O)c1ccccn1 (centres undefined) | 0 | 0 | 0 | 0 | 20µM | 0
CC(=O)c1cccc(N=Cc2c(O)c3ccccc3oc2=O)c1 | 0 | - | - | 0 | 0 | -
Nc1c(C(=O)NCc2cccnc2)sc(=S)n1-c1ccccc1 | 12.6µM | 0 | 0 | 0 | ? | 0
CC1=CN2C(=N)/C(=C/c3ccc([N+](=O)[O-])o3)C(=O)N=C2S1 | 35.5µM | ? | ? | -32.5 | ? | 12.6µM
Cc1noc(NS(=O)(=O)c2ccc(NC(=O)Nc3ccc(Cl)c(Cl)c3)cc2)c1C | 0 | 11.2µM[quencher] | ? | 0 | ? | ?
CCN1CCN(C(c2cccs2)C(C)NC(=S)Nc2cccc(C)c2C)CC1 (centres undefined) | 0 | 0 | 0 | 0 | ? | -
COc1ccc(/C(C)=N/Nc2ccc(F)cc2F)c(O)c1 | 0 | 0 | 0 | 0 | 2.5µM | ?
Cc1ccc(CNC(=O)c2ccc3c(=O)n(-c4ccccc4)c(=O)[nH]c3c2)cc1 | - | 0 | 0 | - | 0 | 0
O=C(Nc1cccc(-c2cnc3ccccc3n2)c1)c1ccccc1 | 0 | 0 | 0 | 0 | 0 | 0
O=[N+]([O-])c1cc(Cl)ccc1N1CCCCC1 | 0 | 0 | 0 | 0 | 39.8µM | 0
CC[C@H]1C(c2cccc(Cl)c2)=NN(c2ccccc2)[C@@H]1CO | 0 | 14µM[quencher] | 0 | 0 | 0 | ?
Cc1nn(-c2ccccc2)c(C)c1/C=N/N1CCN(c2ccccn2)CC1 | 79µM | 0 | 0 | 0 | ? | ?
COc1cccc(CNC(=O)c2ccc3c(c2)N(C)C(=O)C2CCCCN32)c1 (centres undefined) | - | 0 | 0 | - | 0 | 0
Cc1cccc(NCCNc2cccc(C)c2)c1 | 0 | ? | 0 | 0 | ? | ?
CC(C)c1nnc(NC(=O)c2nc(S(=O)(=O)Cc3ccccc3F)ncc2Cl)s1 | 0 | - | - | - | 20µM | -
Cc1ccc(C)c(N2CCN(C(=O)CN3C(=O)CSc4c3c(C)nn4-c3ccccc3)CC2)c1 | - | 0 | 0 | - | 0 | 0
c1ccc(COc2cccc(CN3CCCCC3)c2)cc1 | 0 | - | - | 0 | 35µM | -
COc1cc(C(c2oc(CO)cc(=O)c2O)c2oc(CO)cc(=O)c2O)cc(OC)c1OC | 0 | 0 | 0 | 0 | 11.2µM | 0
CCOc1ccc(N(C)C(=O)CCc2nnc3ccc(N4CCCCC4)nn23)cc1 | 0 | - | - | - | 0 | -
CC(=O)c1nn(-c2ccc(Cl)cc2)c(=O)[nH]c1=O | 0 | - | - | 0 | 0 | -
CCOC(=O)c1cc(OC(=O)c2ccccc2C)n(-c2ccccc2)n1 | - | 0 | 0 | - | 0 | ?
CC(=O)Oc1ccc(C(=O)Nc2cccc(-c3nnc(-c4ccco4)o3)c2)cc1 | 0 | 0 | 0 | 0 | 50µM | ?
O=[N+]([O-])c1ccccc1S(=O)(=O)Nc1cccc(-c2ccc3nncn3n2)c1 | - | - | - | - | 0 | -
N#Cc1cc(Oc2cccc3cccnc23)c(-n2nnc3ccccc32)cc1C#N | 50µM | 16µM[quencher] | 0 | 0 | ? | 0
SMILES | Sfp PPTase inh | Tau fluor counter | Tau fibril FP | FBPA coupling cs | G9a block | Tau fibril ThT
COc1ccc(C(=O)c2ccccc2)c2c(O)ccc(C(=O)c3ccccc3)c12 | 0 | ? | 0 | 0 | ? | ?
COc1ccc2nc(N(CCN(C)C)C(=O)/C=C/c3cccs3)sc2c1 | 0 | 0 | 0 | 0 | 14µM | ?
N#CCC(=O)N/N=C/c1c(-c2ccccc2)n(-c2ccccc2)c2ccccc12 | 56µM | - | - | 0 | 0 | -
CC(C(=O)NNS(=O)(=O)c1cccc(C(F)(F)F)c1)n1nnc(N2CCOCC2)n1 (centres undefined) | 0 | 0 | 0 | 0 | 32µM | 0
O=c1[nH]c(CSc2cccc[n+]2[O-])nc2ccccc12 | 45µM | 0 | 0 | 0 | - | 0
COc1cccc(C2/C(=C(/O)c3ccc(C)cc3)C(=O)C(=O)N2Cc2ccco2)c1 (centres undefined) | 0 | 0 | ? | 0 | 0 | 0
O=C1c2ccccc2C(=O)c2c1oc(C(F)(F)F)c2C(=O)c1ccccc1 | 0 | ? | 0 | 0 | 4µM | ?
O=C1/C(=C\c2ccc(-c3ccccc3Cl)o2)SC(=S)N1CC1CCCO1 (centres undefined) | ? | 0 | 0 | 0 | ? | ?
CCOC(=O)N1CCN(C(=O)CCCn2nnnc2CN2CCC(C)CC2)CC1 | 0 | - | - | 0 | 0 | -
CCN(CC)S(=O)(=O)c1ccc2c(c1)nc(CN(C)C(=O)Nc1cccc(Cl)c1)n2C | - | 0 | 0 | - | 0 | 0
CN(C1CCCCC1)S(=O)(=O)c1cccc(C#N)c1 | 0 | 0 | 0 | 0 | 0 | 0
Fc1ccc(-c2n[nH]c(=S)n2/N=C/c2c[nH]c3ccccc23)cc1 | 0 | 0 | 0 | 0 | 1.8µM | 0
CCC(C)[C@H](NC(=O)C1(c2ccccc2)CCN(C(=O)OC(C)(C)C)CC1)C(=O)N[C@@H](C(=O)O)c1ccccc1 (some centres undefined) | 0 | - | - | 0 | 0[12.7 µM] | -
CCc1c(C)c(C#N)c2nc3ccccc3n2c1Nc1cccc(C(F)(F)F)c1 | - | 0 | 0 | - | 0 | 0
Cc1ccc2c(c1)-c1c(cnn1CC(=O)NC(C)CCc1ccco1)CO2 (centres undefined) | ? | 0 | 0 | 0 | 45µM | 0
CCOc1cc(C=C(C(=O)OC)C(=O)OC)ccc1OCc1ccc([N+](=O)[O-])cc1 | 0 | 0 | 0 | 0 | 0 | 12.6µM
CCn1c(SCC(=O)N/N=C/c2ccc(OC)c(OC)c2)nc2ccccc21 | 0 | 0 | 0 | 0 | 0 | 0
CCN(CC)c1ccc(NC(=O)c2cc3c(=O)n4cccc(C)c4nc3n2C)c(C)c1 | - | 0 | ? | - | 0 | 0
